Screening data deposited in PubChem by several laboratories.
LGR2 inh: Drosophila LGR2 receptor signaling inhibition; 0.35% of 380,000 active; HEK293 LGR2, CRE-luciferase, bursicon-stimulated, 4 h; inhibition, % at 9.99 µM;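 active means drop in luminescence signal, shown as inhibition above about 50% in the replicate tests, limit read from the data, passing the limit was not always enough; inconclusive means probably only some replicates passing the limit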;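 further: agonist challenge used bursicon conditioned medium at about half maximal strength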
TWEAK Fn14 block: TWEAK-Fn14 signaling inhibition; 2% of 360,000 active; AID 1159606; TWEAK-stimulated Fn14 reporter cells, luciferase luminescence, 8 h; inhibition, % at 10 µM; in the data active means inhibition above about 50%
TROY NFkB inh: TROY signaling inhibition | inhibition, % at 10 µM | AID 1347056 | 0.98% of 360,000 active | Q293 LMP1-TROYcd NF-kB luciferase reporter, 4 h;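 active means compounds whose plate-normalised and pattern-corrected inhibition of the luciferase reporter signal at the single screening dose is 50% or more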
HSP90 refold inh: inhibitors of HSP90 luciferase refolding in rabbit reticulocyte lysate; luciferase refolding luminescence, 3 h; inhibition, % at 5.6 µM; 0.91% of 290,000 active; AID 1789;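 active means inhibition above the screen-wide mean plus 3 SD, computed separately per campaign, cut at about 16% in these data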;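 further: inhibitors lower the luminescence because luciferase stays unfolded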
Hits are given with their value; i = inactive; ? = inconclusive; nt = not tested or not shown. Hits are enriched below; roughly 2.2% of the tested compounds scored in any of these assays.

SMILES	LGR2 inh	TWEAK Fn14 block	TROY NFkB inh	HSP90 refold inh
CCn1c(C)nc2cc(C(=O)NNC(=O)c3ccc(Cl)nc3)ccc21	i	i	i	i
CO[C@@H]1CN(C)C(=O)c2cc(NS(C)(=O)=O)ccc2OC[C@H](C)N(C(=O)C2CCC2)C[C@@H]1C	i	nt	nt	nt
Cc1nc2cc(-c3ccccc3)nn2c(N)c1-c1ccccc1	i	73.8	72.5	nt
COc1ccc(Nc2nc(-c3sc(NC(C)=O)nc3C)cs2)cc1	nt	nt	nt	i
COc1ccc(C2Nc3cccc4cccc(c34)N2)cc1	i	i	i	i
CCCCOc1ccc(N=Cc2ccc[nH]2)cc1	i	67	73	i
C=CCn1c(CSCc2ccc(Cl)cc2)nnc1SCC(=O)NCc1ccccc1	i	i	i	i
NC(=S)NN=Cc1nccc2c(C(F)(F)C(F)(F)C(F)(F)F)cccc12	i	i	i	nt
C=C(C)C(O)CC/C(C)=C/Cc1c(O)ccc(C(=O)/C=C/c2ccc(O)cc2)c1O (stereo unspecified)	i	i	65	nt
O=C(/C=C\Nc1ccc2c(c1)OCO2)c1ccc(Cl)s1	i	53.1	i	i
CCc1nnc(NC(=O)c2ccc(OCc3c(C)noc3C)c(OC)c2)s1	i	i	i	i
CC1=CCC2([N+](=O)[O-])CN(CC(=O)O)CC1([N+](=O)[O-])C2 (stereo unspecified)	i	i	i	i
O=C1c2ccccc2CN1c1ccccc1	i	i	i	i
Cc1cc(N/N=C/c2ccc(O)cc2O)nc(-c2ccccc2O)n1	nt	65.4	i	i
CC(On1c(-c2ccccc2)nc2ccc(Cl)cc21)C(=O)O (stereo unspecified)	i	i	i	i
CO[C@@H]1CN(C)C(=O)c2ccc(NS(=O)(=O)c3ccccc3C)cc2OC[C@H](C)N(C)C[C@H]1C	i	nt	nt	nt
Cc1ccccc1OCc1nnc(SCC(=O)Nc2ccc3nc(SCC(=O)NC(C)(C)C)sc3c2)n1C	nt	89	nt	i
Cc1ccc(S(=O)(=O)N[C@H]2CC[C@H](CCNC(=O)C3CCC3)O[C@@H]2CO)cc1	i	nt	nt	nt
CN1C(=O)c2cc(NS(C)(=O)=O)ccc2OC[C@@H]2O[C@H](CC(=O)NC3CCCCC3)CC[C@H]21	i	nt	nt	nt
CC(=O)Nc1sc2c(c1C#N)CCCC2	nt	i	i	i
O=C(O)c1ccc(/C=C2\COc3ccccc3C2=O)cc1	i	78	i	i
O=c1[nH]c(=O)n(-c2ccc(F)cc2)c2c1C(C(F)(F)F)(C(F)(F)F)N=C(c1ccc(F)cc1)N2	i	65	i	i
CCOC(=O)CCS(=O)(=O)c1nc(-c2ccccc2)cc(C(F)(F)F)n1	nt	84	i	i
CC(=O)Nc1cccc(-c2ccnc3c2CC(C(=O)Nc2cccc(Oc4ccccc4)c2)O3)c1 (stereo unspecified)	i	57	i	nt
Cc1ccccc1Oc1cc(-n2ncc(Cl)c(Cl)c2=O)ncn1	101	107	90	i
SMILES	LGR2 inh	TWEAK Fn14 block	TROY NFkB inh	HSP90 refold inh
Cc1cc2sc3ccc(C#CC4(O)CCCCC4)cc3c(=O)c2cc1C	nt	106	90	nt
CCOC(=O)/C(=C\c1ccccc1)C(=O)c1cc(C(C)=O)c(Nc2ccccc2)s1	nt	70	i	i
Cc1ccc(NC(=O)/C=C/c2ccc(S(=O)(=O)N3CCOCC3)cc2)cc1S(=O)(=O)N(C)C	i	68	53	nt
COc1ccccc1C(=O)/C=C/c1ccc(N2CCCCC2)c([N+](=O)[O-])c1	i	55.2	i	i
CC(C)(C)c1ccc(OCCOc2ccc(C(C)(C)C)cc2NC=O)c(NC=O)c1	i	i	51	i
O=C(c1cc2sccc2n1Cc1ccc(F)cc1)N1CCN(c2nc3ccccc3s2)CC1	nt	65	i	i
O=C(Nc1nc(-c2ccc(F)cc2)cs1)C1CCN(C(=O)c2ccc(F)cc2)CC1	i	57.4	i	nt
O=C1OCCC1Sc1nnc(-c2ccc(Br)cc2)o1 (stereo unspecified)	nt	59.3	i	i
CC(C)CC#Cc1cnc2c(c1)C(=O)N([C@H](C)CO)C[C@H](C)[C@H](CN(C)C(=O)c1cccnc1)O2	i	nt	nt	nt
COC(=O)C1=C(C)N(c2cc(C)cc(C)c2)/C(=C/c2ccco2)C1=O	i	i	i	i
CC(=O)Nc1ccc(NC(=O)c2nc(S(=O)(=O)Cc3cccc(C)c3)ncc2Cl)cc1	i	70.0	74.8	i
COc1cccc(CNc2nc3cc(-c4cnn(Cc5ccccc5)c4)sc3c(=O)n2C)c1	nt	68	i	nt
COc1ccc(CN(C)C[C@H]2Oc3ccc(NC(=O)Nc4ccc(C(F)(F)F)cc4)cc3C(=O)N([C@@H](C)CO)C[C@H]2C)cc1	i	nt	nt	nt
C[C@H](O)[C@@H]1CN2CCc3c([nH]c4ccccc34)[C@@H]2C[C@@H]1N(C)C(=O)Nc1cccc2ccccc12	i	i	i	nt
Cc1c(C(=O)NN)nn(-c2ccc(Cl)cc2)c(=O)c1C#N	i	64.7	54.6	i
CCOC(=O)N1CCN(S(=O)(=O)c2ccc(C(=O)Nc3nc4ccccc4s3)cc2)CC1	i	i	i	i
COc1ccc(N(CC(=O)NC2CC3CCC2C3)S(=O)(=O)c2ccccc2)cc1Cl (stereo unspecified)	i	91	i	i
O=C(O)/C=C/c1ccc2ccccc2n1	nt	i	i	i
Cn1c(C(=O)N2CCN(c3ccc(Cl)cc3)CC2)cc2c(=O)[nH]c3ccccc3c21	nt	i	i	i
COc1ccc(S(=O)(=O)Nc2ccc3c(c2)C(=O)N([C@@H](C)CO)C[C@@H](C)[C@@H](CN(C)C(=O)Cc2ccccc2)OCCCC[C@@H](C)O3)cc1	i	nt	nt	nt
Nc1nc(=S)c2ncn(C3CCCCC3)c2[nH]1	i	i	64	nt
COC(=O)c1cc(=O)nc(NN=C2c3ccccc3-c3ccccc32)s1	i	61	i	nt
COCCCN=C1NN=C(c2cc(C)n(Cc3ccco3)c2C)CS1	i	i	i	i
CCCNC(=O)NS(=O)(=O)c1ccc(Cl)cc1	i	i	i	i
COc1ccccc1S(=O)(=O)N[C@H]1CC[C@@H](CCn2cc(C3CCCC3)nn2)O[C@@H]1CO	i	nt	nt	nt
O=C(CN1CCOCC1)N[C@H]1CC[C@@H](CCn2cc(C3CCCCC3)nn2)O[C@H]1CO	i	nt	nt	nt
Cc1noc(C)c1S(=O)(=O)Nc1ccc2c(c1)C(=O)N([C@@H](C)CO)C[C@@H](C)[C@@H](CN(C)Cc1ccc3c(c1)OCO3)O2	i	nt	nt	nt
COc1cc(OC)cc(C(=O)O/N=C(\N)c2ccccn2)c1	nt	i	i	i
CCOc1cc(/C=C2\COc3ccccc3C2=O)cc(Br)c1OCC(=O)N(C)C	i	70	79	i
O=C(O)c1cccc(N2C(=O)/C(=C/c3ccc([N+](=O)[O-])cc3)C=C2c2ccccc2)c1	?	52	i	i
